SMILES strings stand for the structures. “And” between values parts separate entries of the source, which are not always exact repeats. Equal entries are not always repeated. The source made the active and inactive calls.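 How the source made its calls: active means response below a set limit, under 55% cells CD8-positive and vesicle-bound, and CD8 cells' 90th-percentile brightness under 279; inactive means the rest.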

This assay can be described thus: inhibitors of CD8+ T cell-vesicle binding, pilot screen, LFA-1/ICAM-1 modulator project, MLPCN validation set, flow cytometry (AID 2523).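 On vesicle binding response: mean PE anti-B7-1 fluorescence of CD8+ cells relative to row control; 100% = QL9-loaded vesicles with DMSO vehicle in the same plate row.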 The conditions noted are these: 2C mouse CD8+ T cells, at 7 µM, stronger effect = lower value; double positive events: measured here: CD8+/vesicle+ event percentage.
Take `S=C(NCCOCCOCCNC(=S)Nc1ccccc1)Nc1ccccc1`: the vesicle binding response is 250% (inactive) and the double positive events was 64.8%.

Consider `Cc1ccc(CN2CCN(Cc3cn[nH]c3C3CCCCC3)CC2CCO)cc1` (stereo not given), for which the vesicle binding response was 264% (inactive) and the double positive events was found to be 58.2%.

With `OCCC1CN(Cc2ccccc2-c2ccco2)CCN1C1CCCC1` (stereo not given), the vesicle binding response is 123% (inactive) and the double positive events is 59%.

In the case of `COc1ccc2oc(-c3ccco3)cc(=O)c2c1`, the vesicle binding response was 23.9% (inactive) and the double positive events was found to be 59.1%.

On to `Nc1nc2c(nc(SCc3ccccc3Br)n2C2OC(CO)C(O)C2O)c(=O)[nH]1` (stereo not given), for which the vesicle binding response was 50.1% (inactive) and the double positive events came to 62.7%.

Regarding `O=C(CCC(=O)NCCO)NCCO`, the double positive events is 61.3% and the vesicle binding response is 174% (inactive).

`Cc1cc(=O)[nH]c(=S)[nH]1`: the vesicle binding response was 223% (inactive) and the double positive events stood at 64.4%.

Turning to `CN(C)C(=O)Oc1cccc([N+](C)(C)C)c1`, the double positive events was 55.5% and 63.8%; the vesicle binding response is 158% (inactive) and 4880% (inactive).

Turning to `COc1cc(/C=C/C(=O)O)cc(S(=O)(=O)NCCCO)c1OC`, the vesicle binding response is 157% (inactive) and the double positive events amounted to 59.6%.

Turning to `COC(=O)c1sccc1NC(=O)Nc1ccccc1F`, the vesicle binding response was 197% (inactive) and the double positive events came out at 69.3%.

On to `CC1(C)C(=O)OC(/C=C\c2ccccc2)C(C)(C)C1=O` (stereo not given), for which the vesicle binding response is 160% (inactive) and the double positive events is 64.8%.

In the case of `O=C(/C=C/c1ccc(F)cc1)NC(=S)N1CCCCC1c1cccnc1` (stereo not given), the double positive events stood at 56.7% and the vesicle binding response is 165% (inactive).

Take `COc1cc2c(cc1OC)C1(CCCC1)CNC2c1cccc([N+](=O)[O-])c1` (stereo not given): the vesicle binding response was 235% (inactive) and the double positive events came out at 54.7%.

Turning to `O=C(NCCO)c1ccc(Cl)c(Cl)c1`, the vesicle binding response was 97% (inactive) and the double positive events was determined as 59.4%.

With `N#C/C(=C\c1ccc(O)c(O)c1)C(=O)NCCCc1ccccc1`, the double positive events was found to be 62.1% and the vesicle binding response was 206% (inactive).

Source of the values: PubChem BioAssay.
